Results: PubChem BioAssay (NCATS)
Values joined by “and” are separate entries in the source; they are usually repeats but may differ in a detail not shown here. Identical values can stand only once. Records with an inconclusive call do not appear. Active and inactive are the calls of the source. The call rests on the fitted dose curve; in most records, active means well fitted curve in the direction sought with a large enough effect; inconclusive means small, poorly fitted or top-dose-only effect, or another doubt; inactive means no such curve, though single readings can be large; an effect the other way counts as inactive or inconclusive.

Legend:
[1] = qHTS of pediatric cancer cell lines to identify multiple opportunities for drug repurposing: Confirmatory screen for NB1643 cells (AID 1347109); further: nearly all actives have a fitted effect of over 45% in size
Summary of the method: (§1)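 Cells (500-1,000/well) rested 5 h, then received compounds for 48 h; metabolically active cells were measured by CellTiter-Glo luminescence. Final concentrations spanned up to 46 µM (MIPE, 11-point) or 0.59 nM-46 µM (NPC, 8-point) in primary screens, 11-point in follow-ups.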

[2] = qHTS of pediatric cancer cell lines to identify multiple opportunities for drug repurposing: Confirmatory screen for A673 cells (AID 1347110);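 further: cells exposed to compound for 48 h before the viability read; nearly all actives have a fitted effect of over 65% in size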
Summary of the method: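 Forty-eight-hour viability assay. Follow-up compounds ran at 11-point dilutions; positive control bortezomib at 2.3 uM final, neutral control DMSO.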

[3] = qHTS of pediatric cancer cell lines to identify multiple opportunities for drug repurposing: Confirmatory screen for SK-N-MC cells (AID 1347111);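 further: cells exposed to compound for 48 h before the readout; nearly all actives have a fitted effect of over 70% in size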
Summary of the method: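 Seed 500-1,000 cells/well; rest 5 h at 37 degrees C. Pin-transfer compounds, 11-point titration. Incubate 48 h. Add CellTiter-Glo, 15 min RT, read luminescence.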

[4] = qHTS of pediatric cancer cell lines to identify multiple opportunities for drug repurposing: Confirmatory screen for BT-12 cells (AID 1347112); further: nearly all actives have a fitted effect of over 55% in size
Summary of the method: as §1

[5] = qHTS of pediatric cancer cell lines to identify multiple opportunities for drug repurposing: Confirmatory screen for LAN-5 cells (AID 1347113); further: nearly all actives have a fitted effect of over 65% in size
Summary of the method: as §1

[6] = qHTS of pediatric cancer cell lines to identify multiple opportunities for drug repurposing: Confirmatory screen for TC32 cells (AID 1347118);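 further: cells exposed to compound for 48 h before the read; nearly all actives have a fitted effect of over 65% in size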
Summary of the method: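 Luminescent CellTiter-Glo read-out of metabolically active TC32 cells after 48 h compound exposure. Primary: MIPE 11-point, 0.78 nM–46 µM; NPC 8-point, 0.59 nM–46 µM. Confirmatory: 11-point dilutions.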

[7] = qHTS of pediatric cancer cell lines to identify multiple opportunities for drug repurposing: Confirmatory screen for MG 63 (6-TG R) cells (AID 1347119); further: nearly all actives have a fitted effect of over 55% in size
Summary of the method: as §1

[8] = qHTS of pediatric cancer cell lines to identify multiple opportunities for drug repurposing: Confirmatory screen for control Hh wild type fibroblast cells (AID 1347121); further: nearly all actives have a fitted effect of over 70% in size
Summary of the method: as §1

[9] = qHTS of pediatric cancer cell lines to identify multiple opportunities for drug repurposing: Confirmatory screen for U-2 OS cells (AID 1347122); further: nearly all actives have a fitted effect of over 65% in size
Summary of the method: as §1

[10] = qHTS of pediatric cancer cell lines to identify multiple opportunities for drug repurposing: Confirmatory screen for Rh41 cells (AID 1347123); further: nearly all actives have a fitted effect of over 60% in size
Summary of the method: as §1

Measured: Potency
Potency means the concentration at half of the fitted maximal effect.

CNS(=O)(=O)CCc1ccc2[nH]cc(C3CCN(C)CC3)c2c1
active: [2] 3.69 µM | [3] 4.14 µM | [6] 13.1 µM
inactive: all other assays above

COc1ccc(-c2ccc3cc(C(=O)O)ccc3c2)cc1C12CC3CC(CC(C3)C1)C2
active: [1] 9.27 µM | [2] 5.85 µM | [3] 2.61 µM | [6] 2.08 µM | [9] 0.0827 µM
inactive: [4] | [8] | [10]

C[C@@H](CN1CC(=O)NC(=O)C1)N1CC(=O)NC(=O)C1
not listed: [7]
inactive: all other assays above

CC(C)(C#N)c1cc(Cn2cncn2)cc(C(C)(C)C#N)c1
inactive: all assays above

NC(=O)c1cccnc1
inactive: [5] | [8] | [9] | [10]
active: [2] 13.1 µM | [3] 14.7 µM | [6] 16.5 µM

CS(=O)(=O)c1ccc([C@@H](O)[C@@H](CO)NC(=O)C(Cl)Cl)cc1
not listed: [1] | [3] | [7]
inactive: all other assays above

CC(=O)[C@H]1CC[C@H]2[C@@H]3CCC4=CC(=O)CC[C@]4(C)[C@H]3CC[C@]12C
active: [6] 5.22 µM | [10] 18.5 µM

CCOC(=O)c1ccc(C#Cc2ccc3c(c2)C(C)(C)CCS3)nc1
inactive: [1] | [4] | [5] | [8]

N=C(N)c1ccc(OCCCCCOc2ccc(C(=N)N)cc2)cc1
active: [4] 3.29 µM | [7] 11.7 µM

O=C(NCC1CN(c2ccc(N3CCOCC3=O)cc2)C(=O)O1)c1ccc(Cl)s1 (stereo unspecified)
inactive: [8] | [9]
active: [3] 2.93 µM | [6] 2.61 µM

CNNCc1ccc(C(=O)NC(C)C)cc1
active: [2] 10.4 µM
not listed: [1] | [3] | [6]
inactive: all other assays above

COC(=O)Nc1nc2ccc(C(=O)c3ccccc3)cc2[nH]1
inactive: [8]
active: [2] 1.04 µM | [4] 4.14 µM | [6] 0.369 µM | [9] 1.85 µM

CN1CCCC(n2nc(Cc3ccc(Cl)cc3)c3ccccc3c2=O)CC1 (stereo unspecified)
inactive: [7] | [8] | [9]
active: [2] 9.27 µM | [3] 23.3 µM | [6] 26.1 µM | [10] 8.27 µM

CNC(=O)c1cc(Oc2ccc(NC(=O)Nc3ccc(Cl)c(C(F)(F)F)c3)cc2)ccn1
active: [1] 20.8 µM | [2] 23.3 µM | [5] 23.3 µM | [6] 18.5 µM

Nc1nc(F)nc2c1ncn2[C@@H]1O[C@H](CO)[C@@H](O)[C@@H]1O
inactive: [8]
active: [1] 0.465 µM | [2] 1.85 µM | [3] 0.465 µM | [6] 18.5 µM and 737 nM | [7] 737 nM and 827 nM | [9] 1.47 µM

CC(C)C[C@H](NC(=O)[C@H](CCc1ccccc1)NC(=O)CN1CCOCC1)C(=O)N[C@@H](Cc1ccccc1)C(=O)N[C@@H](CC(C)C)C(=O)[C@@]1(C)CO1
active: [2] 0.0522 µM | [3] 0.0083 µM | [4] 0.165 µM | [5] 0.0329 µM | [6] 0.0233 µM | [7] 0.0657 µM | [8] 0.737 µM

COc1nc(N)nc2c1ncn2[C@@H]1O[C@H](CO)[C@@H](O)[C@@H]1O
active: [2] 1.85 µM | [3] 2.93 µM | [6] 3.69 µM | [10] 16.5 µM
inactive: [1] | [5] | [8] | [9]

O=S(=O)(O)CCS
inactive: [2] | [6] | [9] | [10]
active: [7] 5.22 µM

Oc1c(Cl)cc(Cl)c2cccnc12
active: [1] 18.5 µM | [2] 8.27 µM | [3] 13.1 µM | [5] 14.7 µM | [6] 8.27 µM | [7] 11.7 µM | [9] 9.27 µM | [10] 14.7 µM

S=P(N1CC1)(N1CC1)N1CC1
active: [2] 0.928 µM | [3] 3.69 µM | [6] 4.14 µM
inactive: [4] | [7] | [8] | [9]

COC(=O)Nc1nc2ccc(S(=O)c3ccccc3)cc2[nH]1 (stereo unspecified)
active: [1] 1.85 µM | [2] 1.17 µM | [3] 1.47 µM | [6] 1.04 µM | [7] 1.31 µM | [9] 2.93 µM | [10] 1.04 µM
inactive: [8]

Cc1cccc(N(C)C(=S)Oc2ccc3ccccc3c2)c1
inactive: [1] | [2] | [5] | [8]

CC1CC2C3CCC4=CC(=O)C=C[C@]4(C)[C@@]3(F)[C@@H](O)C[C@]2(C)[C@@]1(O)C(=O)CO (stereo partly specified)
active: [2] 2.93 µM
not listed: [1]
inactive: all other assays above

COc1cc2c(Nc3ccc(Br)cc3F)ncnc2cc1OCC1CCN(C)CC1
active: [10] 16.5 µM
not listed: [2]
inactive: all other assays above

Nc1nc(N)nc(-c2cc(Cl)ccc2Cl)n1
inactive: [4] | [7] | [8]
active: [2] 26.9 µM | [3] 1.17 µM

COC(=O)Nc1nc2ccc(Sc3ccccc3)cc2[nH]1
active: [2] 1.17 µM | [3] 1.04 µM | [6] 0.827 µM | [7] 0.928 µM | [9] 3.69 µM | [10] 1.17 µM

COc1cc2nc(N3CCCN(C)CC3)nc(NC3CCN(Cc4ccccc4)CC3)c2cc1OC
active: [1] 20.8 µM | [2] 7.37 µM | [3] 3.69 µM | [6] 11.7 µM | [10] 0.261 µM
inactive: [7] | [8]

CC(C(=O)O)c1ccc2c(c1)CC(=O)c1ccccc1S2 (stereo unspecified)
inactive: [1] | [3] | [8] | [9] | [10]
